# PubChem BioAssay (EPA / NIEHS)
# Inconclusive results are not listed. Calls of active or inactive are those of the source. Rule for the calls: active = hit-call score of the fitted dose curve at least 0.9, where 1 is the maximum; inconclusive = response in the unintended direction; inactive = score below 0.9.
# Target: chimpanzee Androgen Receptor (AR), AR (gene 747460) (UniProt O97775)
# Test: NVS_NR_cAR: NovaScreen (NVS) Nuclear Receptor Binding Assay for chimpanzee Androgen Receptor (AR) (AID 2283346);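 note: a loss of bound radioligand signal versus DMSO counts as binding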
# Experimental: NVS_NR_cAR is a biochemical, single-readout assay that uses extracted gene-proteins from Sf9/Sf21 in a cell-free assay. Measurements were taken 72 hours after chemical dosing in a 96-well plate.NVS_NR_cAR is one of one assay component(s) measured or calculated from the NVS_NR_cAR assay. It is designed to make measurements of radioligand binding, a form of binding reporter, as detected with scintillation counting signals by Lysate-based radiodetection technology.Data from the assay component NVS_NR_cAR was analyzed into 1 assay endpoint. This assay endpoint, NVS_NR_cAR, was analyzed in the positive analysis fitting direction relative to DMSO as the negative control and baseline of activity. Using a type of binding reporter, loss-of-signal activity can be used to understand changes in the binding as they relate to the gene AR. Furthermore, this assay endpoint can be referred to as a primary readout, because the performed assay has only produced 1 assay endpoint. To generalize the intended target to other relatable targets, this assay endpoint is annotated to the nuclear receptor intended target family, where the subfamily is steroidal.
# Binding assays used specific radioligands (tritiated, iodinated) with non-radioactive competitive displacement ligands in agonist or antagonist protocols (as indicated) and various reference compounds and inhibitors to titrate specific binding to receptors and transporters. Most enzyme assays (CYPs, kinases, phosphatases, proteases, HDACs) used recombinant protein and specific substrates (fluorescence mostly, some colorimetric and radioactive) and inhibitors, followed by a biochemical separation of substrate and product. All assays for the biochemical HTS were initially run in duplicate at a single concentration (10 uM for CYP450 assays and 25 uM for all others). […] Each assay was run with positive and negative controls, and concurrent controls on every plate. The follow-up (secondary) screen tested active chemical-pairs in concentration series, as well as a few additional assays not tested in the primary screen, some selected negative inactives, and several cases re-run in the concentration series for confirmatory purposes.
# Chain of chimpanzee Androgen Receptor (AR), AR (gene 747460) (O97775 whole entry, looked up): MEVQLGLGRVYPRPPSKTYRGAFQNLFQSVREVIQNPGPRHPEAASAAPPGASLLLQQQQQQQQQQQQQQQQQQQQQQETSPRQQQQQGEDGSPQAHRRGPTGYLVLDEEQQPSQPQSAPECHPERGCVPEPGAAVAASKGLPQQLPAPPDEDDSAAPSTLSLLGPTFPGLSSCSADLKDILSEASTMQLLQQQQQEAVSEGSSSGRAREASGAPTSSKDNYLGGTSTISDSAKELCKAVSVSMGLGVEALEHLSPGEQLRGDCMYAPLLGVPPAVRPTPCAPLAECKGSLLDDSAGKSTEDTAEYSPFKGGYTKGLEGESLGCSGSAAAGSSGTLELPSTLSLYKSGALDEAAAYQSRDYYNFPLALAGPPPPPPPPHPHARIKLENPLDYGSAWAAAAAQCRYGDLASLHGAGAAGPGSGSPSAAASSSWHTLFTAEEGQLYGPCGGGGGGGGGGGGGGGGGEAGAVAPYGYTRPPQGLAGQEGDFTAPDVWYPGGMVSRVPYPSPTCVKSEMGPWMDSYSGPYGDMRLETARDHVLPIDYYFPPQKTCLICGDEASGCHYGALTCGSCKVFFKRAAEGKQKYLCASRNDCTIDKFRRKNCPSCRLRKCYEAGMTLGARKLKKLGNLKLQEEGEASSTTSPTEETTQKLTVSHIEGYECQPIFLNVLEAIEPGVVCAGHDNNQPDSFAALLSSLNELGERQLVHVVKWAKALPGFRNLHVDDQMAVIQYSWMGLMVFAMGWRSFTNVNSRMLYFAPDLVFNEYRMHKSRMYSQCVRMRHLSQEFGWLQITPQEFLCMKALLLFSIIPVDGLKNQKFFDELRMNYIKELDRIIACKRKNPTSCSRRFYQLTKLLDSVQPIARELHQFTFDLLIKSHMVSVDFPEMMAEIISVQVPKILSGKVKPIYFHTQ
SMILES,AC50,outcome
CC(C1CC1)C(O)(Cn1cncn1)c1ccc(Cl)cc1 (configuration not stated),24.9 µM (active),
FC(F)C(F)(F)OCC(Cn1cncn1)c1ccc(Cl)cc1Cl (configuration not stated),5.47 µM (active),
Nc1c(Cl)cc([N+](=O)[O-])cc1Cl,15.4 µM (active),
C[Si](Cn1cncn1)(c1ccc(F)cc1)c1ccc(F)cc1,9.47 µM (active),
CCc1cccc(CC)c1N(COC)C(=O)CCl,34.6 µM (active),
C#CCC1=C(C)C(OC(=O)C2C(C=C(C)C)C2(C)C)CC1=O (configuration not stated),,inactive
CN(C)[C@@H]1C(=O)C(C(N)=O)=C(O)[C@@]2(O)C(=O)C3=C(O)c4c(O)cccc4[C@@](C)(O)[C@H]3[C@H](O)[C@@H]12,11.3 µM (active),
CCC(=O)Nc1ccc(Cl)c(Cl)c1,12.4 µM (active),
CCOP(=O)(NC(C)C)Oc1ccc(SC)c(C)c1 (configuration not stated),25 µM (active),
COc1ccc(C(=CC(=O)N2CCOCC2)c2ccc(Cl)cc2)cc1OC,17.3 µM (active),
CCCOCC(=Nc1ccc(Cl)cc1C(F)(F)F)n1ccnc1,5.96 µM (active),
CC[C@H](C)[C@H]1O[C@]2(C=C[C@@H]1C)C[C@@H]1C[C@@H](C/C=C(\C)[C@@H](O[C@H]3C[C@H](OC)[C@@H](O[C@H]4C[C@H](OC)[C@@H](NC)[C@H](C)O4)[C@H](C)O3)[C@@H](C)/C=C/C=C3\CO[C@@H]4[C@H](O)C(C)=C[C@@H](C(=O)O1)[C@]34O)O2,6.02 µM (active),
